Screens deposited in PubChem by National Center for Advancing Translational Sciences (NCATS).
This is one part of a sample in which hits are shown more often than they occur.
Menin MLL FP FL: menin-MLL binding inhibition, fluorescein peptide | Fluorescence polarization, fluorescein-MLL peptide displacement from menin | FP activity change, % at 61.4 µM | 290,000 tested, under 10 active; active means well fitted curve in the direction sought with a large enough effect in the polarisation, not every such curve was filed as active; inconclusive means small, poorly fitted or top-dose-only effect, or effect the other way, or a change in a side signal; inactive means no such curve, though single readings can be large or run the other way; the % refers to the polarisation; further: % of control where 0% means no effect
ERG-DNA inh: inhibitors of human ERG Ets domain-DNA interaction; P11308; Potency, µM (top dose mostly 76.9 µM), inactives show at the highest dose FP activity, negative = inhibition, most hits filed as inhibitors; 0.028% of 370,000 active; fluorescence polarization, His-ERG Ets domain / labelled DNA; active means well fitted inhibition curve with a large enough effect in the polarisation, with a control signal flat; inconclusive means small, poorly fitted or top-dose-only effect, or effect the other way, or a change in a side signal; inactive means no such curve, though single readings can be large or run the other way; the % refers to the polarisation;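 further: polarization taken with two DNA probes labelled with fluorescein and Texas red; potency means the concentration at half of the fitted maximal effect; % of control where 0% means no effect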
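His-tagged ERG Ets domain (1 uM in the protein solution; 300mM KCl, 50mM Tris-HCl, 1mM EDTA, 1mM DTT, pH 7.5) received compound, then a probe mix of 5 nM fluorescein-DNA and 100nM Texas-615-DNA. Fluorescence polarization was read for both dyes.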
Menin MLL FP TR: inhibitors of human menin-MLL interaction, mutant MLL peptide. O00255. AID 1768. Menin + Texas Red MLL mutant peptide, fluorescence polarization. 0.23% of 270,000 active. Potency, µM (series often up to 61.6 µM), for the others: top-dose FP activity change, negative = inhibition, usual class: inhibitors; active means well fitted inhibition curve with a large enough effect in the polarisation, with a control signal flat, not every such curve was filed as active; inconclusive means small, poorly fitted or top-dose-only effect, or effect the other way, or a change in a side signal; inactive means no such curve, though single readings can be large or run the other way; the % refers to the polarisation; further: potency means the concentration at half of the fitted maximal effect; % of control where 0% means no effect
Target sequence (O00255 whole entry, looked up): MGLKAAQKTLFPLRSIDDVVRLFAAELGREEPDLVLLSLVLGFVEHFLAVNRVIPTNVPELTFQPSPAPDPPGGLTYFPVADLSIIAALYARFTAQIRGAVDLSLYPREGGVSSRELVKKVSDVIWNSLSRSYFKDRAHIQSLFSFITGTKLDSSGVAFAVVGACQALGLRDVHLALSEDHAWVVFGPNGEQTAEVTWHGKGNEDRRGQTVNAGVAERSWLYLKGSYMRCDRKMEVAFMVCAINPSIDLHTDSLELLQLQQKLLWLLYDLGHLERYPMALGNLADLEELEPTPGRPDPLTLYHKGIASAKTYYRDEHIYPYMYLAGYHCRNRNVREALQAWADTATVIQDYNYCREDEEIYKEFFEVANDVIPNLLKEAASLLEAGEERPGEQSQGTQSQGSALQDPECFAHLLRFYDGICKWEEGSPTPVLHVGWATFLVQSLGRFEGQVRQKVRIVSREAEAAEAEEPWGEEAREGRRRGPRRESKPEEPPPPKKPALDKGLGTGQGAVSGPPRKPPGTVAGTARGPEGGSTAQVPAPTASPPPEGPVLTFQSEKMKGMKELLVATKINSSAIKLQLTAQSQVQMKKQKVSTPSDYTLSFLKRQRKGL
CXXC DNA block: blocks binding of human MLL CXXC domain to DNA; 0.037% of 290,000 active; MLL-CXXC / FITC-HOXA9 DNA fluorescence polarization; Potency, µM (titrated, usually from 115 µM), for the others: at the top dose activity change, negative = inhibition, most hits filed as inhibitors; AID 2662; active means well fitted inhibition curve with a large enough effect in the polarisation, with a control signal flat, not every such curve was filed as active; inconclusive means small, poorly fitted or top-dose-only effect, or effect the other way, or a change in a side signal; inactive means no such curve, though single readings can be large or run the other way; the % refers to the polarisation; further: potency means the concentration at half of the fitted maximal effect
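Fluorescence polarization: 7 uM MLL-CXXC (stock) preincubated 5 min with compounds, then 50 nM fluorescein-HOX-A9 DNA (stock) added; 30 min ambient. Buffer 50 mM Tris-HCl pH 7.5, 50 mM NaCl, 1 mM DTT, 0.05% BSA.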
RGS12 GoLoco inh: blocks human Gai1 binding to RGS12 GoLoco peptide, red readout | AID 880 | Potency, µM (top dose mostly 61.6 µM), for inactives: at the highest dose activity, negative = inhibition, hits mostly inhibitors | 0.44% of 230,000 active | P63096 | Gai1:RGS12 GoLoco peptide FP, rhodamine, 10 min; active means well fitted inhibition curve with a large enough effect, not every such curve was filed as active; inactive means no such curve, though single readings can be large or run the other way; further: potency means the concentration at half of the fitted maximal effect; on the % scale 0 is the no-effect control and ±100 the full control effect; nearly all actives have a fitted effect of over 30% in size
MLL CXXC FP-Fl: disrupts human MLL CXXC domain binding to DNA; Potency, µM (titrated, usually from 345 µM), for the others: at the highest dose activity change, negative = inhibition, hits mostly inhibitors; shares compounds with CXXC DNA block; MLL CXXC-DNA binding, fluorescein FP; 70% of 200 active; further: potency means the concentration at half of the fitted maximal effect; nearly all actives have a fitted effect of over 80% in size
MLL CXXC FP-TR: disrupts human MLL CXXC domain binding to DNA, Texas Red; shares compounds with CXXC DNA block; MLL CXXC-DNA binding, Texas Red fluorescence polarization; Potency, µM (highest dose often 345 µM), without a hit: top-dose activity change, negative = inhibition, most hits filed as inhibitors; 40% of 200 active; AID 624161; further: potency means the concentration at half of the fitted maximal effect; on the % scale 0 is the no-effect control and ±100 the full control effect; nearly all actives have a fitted effect of over 75% in size
MLL CXXC TRF: disrupts human MLL CXXC domain binding to DNA by HTRF. Potency, µM (titrated, usually from 172 µM), without a hit: at the top dose activity change, negative = inhibition, hits mostly inhibitors. MLL CXXC-DNA binding, HTRF, biochemical. 30% of 210 active. shares compounds with CXXC DNA block. AID 624162; further: on the % scale 0 is the no-effect control and ±100 the full control effect; nearly all actives have a fitted effect of over 80% in size
* marks the source's active call; other numbers are inactive results. Unless noted, the call rests on the fitted dose curve; in most records, active means well fitted inhibition curve with a large enough effect; inconclusive means small, poorly fitted or top-dose-only effect; inactive means no such curve, though single readings can be large or run the other way.

What do the screens show for `CC1(C)CC(=O)C=C(N2CCN(C3=CC(=O)CC(C)(C)C3)CC2)C1`?
Menin MLL FP FL: 2; Menin MLL FP TR: -3%; CXXC DNA block: 0%; RGS12 GoLoco inh: 14%

What do the screens show for `CCOc1ccc(C2OC34CCCCC3C(C#N)(C#N)C2(C#N)C(=N)O4)cc1OC` (centres undefined)?
Menin MLL FP FL: inconclusive; ERG-DNA inh: inconclusive; CXXC DNA block: 25µM*; RGS12 GoLoco inh: 1.4µM*; MLL CXXC FP-Fl: 18µM*; MLL CXXC FP-TR: 36µM*; MLL CXXC TRF: 14%

How did CC(C)([CH2][Sn]([CH2]C(C)(C)c1ccccc1)([CH2]C(C)(C)c1ccccc1)[O][Sn]([CH2]C(C)(C)c1ccccc1)([CH2]C(C)(C)c1ccccc1)[CH2]C(C)(C)c1ccccc1)c1ccccc1 do in these assays?
Menin MLL FP FL: -1; Menin MLL FP TR: -25%

How did COc1ccccc1C(=O)Nc1ccc2nc(SCC(=O)N3CCCC3)sc2c1 do in these assays?
ERG-DNA inh: 8%

What do the screens show for `Cc1[nH]n(-c2ccccc2)c(=O)c1N=Nc1cccc(C(=O)O)c1`?
Menin MLL FP FL: 4; ERG-DNA inh: -5%; Menin MLL FP TR: inconclusive; CXXC DNA block: inconclusive; MLL CXXC FP-Fl: 14µM*; MLL CXXC FP-TR: inconclusive; MLL CXXC TRF: 34%

How did COc1ccc2c(c1)OC(C)(C)C(c1ccccc1)C2c1ccc(OCCN2CCCC2)cc1 (centres undefined) do in these assays?
Menin MLL FP FL: 2; Menin MLL FP TR: 1%; CXXC DNA block: 13%

How did Cc1cc(=O)n(CC(=O)NC(C)c2ccccc2)c2c1c(C)nn2C (centres undefined) do in these assays?
ERG-DNA inh: -4%

How did Cc1nc(N=Nc2cc(S(=O)(=O)O)c3cc([N+](=O)[O-])cc(S(=O)(=O)O)c3c2)c(COP(=O)(O)O)c(C=O)c1O do in these assays?
Menin MLL FP FL: 3; Menin MLL FP TR: inconclusive; CXXC DNA block: 32µM*; RGS12 GoLoco inh: 7%; MLL CXXC FP-Fl: 18µM*; MLL CXXC FP-TR: 36µM*; MLL CXXC TRF: 15µM*

Results for CCN(CC)c1ccc2cc(-c3nc(-c4ccc(OC)cc4)cs3)c(=O)oc2c1 ?
Menin MLL FP FL: inconclusive; ERG-DNA inh: inconclusive; Menin MLL FP TR: 21%; CXXC DNA block: inconclusive; RGS12 GoLoco inh: 51%; MLL CXXC FP-Fl: 0.45µM*; MLL CXXC FP-TR: inconclusive; MLL CXXC TRF: -5%

Results for C[C@@H]1CCC2C(C)(C)C3CC21CC[C@@]3(C)O (some centres undefined) ?
Menin MLL FP FL: 4; Menin MLL FP TR: 11%; RGS12 GoLoco inh: 4%

Results for O=c1c2ccccc2sn1-c1cc(S(=O)(=O)N2CCOCC2)ccc1N1CCCC1 ?
Menin MLL FP FL: -1; ERG-DNA inh: -5%; Menin MLL FP TR: -12%; CXXC DNA block: -5%; RGS12 GoLoco inh: -70%

Results for CCC12OC(=N)C(C#N)(C1C)C(C#N)(C#N)C(c1ccccc1)O2 (centres undefined) ?
Menin MLL FP FL: -3; ERG-DNA inh: -1%; Menin MLL FP TR: -6%; CXXC DNA block: 20µM*; RGS12 GoLoco inh: -8%; MLL CXXC FP-Fl: 13µM*; MLL CXXC FP-TR: 22µM*; MLL CXXC TRF: 32%
